These results are taken from PubChem BioAssay (NCATS).

A short description of experiment [1]: Confirmation and Secondary Assay for Modulators of Hemoglobin Beta Chain Splicing at IVS2 654 locus (AID 910).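 Further: HeLa cells stably carrying EGFP split by mutant beta-globin IVS2-654 intron; per-well total GFP intensity by laser scanning cytometry after 2-day treatment; % of control where 0% means no effect.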 Put shortly:
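Readout: per-well total peak green fluorescence (488 nm ex, 500–520 nm em) from objects 5–250 µm, reflecting correct splicing of an EGFP-654 reporter. Compounds were applied for 2 days at 37 °C to overnight-plated HeLa EGFP-654 cells; controls were DMSO and 500 nM IVS2-654 PNA.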

A short description of experiment [2]: Cell Viability - LYMP2-001 (AID 921). Further: nearly all actives have a fitted effect of over 70% in size. Further: potency means the concentration at half of the fitted maximal effect. The method in brief: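 CellTiter-Glo luminescence (intracellular ATP) after 24 hr compound exposure at 37 C, 2500 lymphoblastoid cells/well in complete medium. AC50 fitted with standard Hill equation; tetraoctylammonium bromide positive control.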
Experiment [3] has as its target Muscarinic acetylcholine receptor M1 (Rattus norvegicus) (UniProt P08482). As to the kind of experiment: qHTS Assay for Antagonists of Acetylcholine Muscarinic M1 Receptor: Kinetic Measurement of Intracellular Calcium Response (AID 943).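 Further: Fluo-4 calcium signal as peak divided by basal fluorescence over 4 min; series mostly up to about 35 µM; nearly all actives have a fitted effect of over 75% in size.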 The method in brief:
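Antagonism measured as reduction of carbachol-evoked (EC80, 100 nM final) calcium flux in rat M1-CHO cells after 10 min compound exposure. Fluo-4 signal read kinetically; ratio of maximal to basal fluorescence.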
On the technique in general: qHTS replaces the single test concentration by a dilution series.

The target is the same in experiment [4]. As to the kind of experiment: qHTS Assay for Antagonists of Acetylcholine Muscarinic M1 Receptor: Measurement of IP-One Response (AID 944). Further: nearly all actives have a fitted effect of over 75% in size. Put shortly:
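IP1 accumulation measured via TR-FRET between d2-IP1 and Eu-cryptate anti-IP1 antibody after carbachol (200 nM, EC80) stimulation for 30 min; rat M1-transfected CHO cells received compound 10 min before agonist.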

Experiment [5] concerns the target Pyruvate kinase (Leishmania mexicana) (UniProt Q27686). Briefly: qHTS Validation Assay for Inhibitors of Leishmania Mexicana Pyruvate Kinase (AID 945). Further: potency means the concentration at half of the fitted maximal effect. The method in brief:
(§1)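 The enzyme is a highly purified E451W mutant of LmPYK used at 0.2 nM. It converts 0.5 mM PEP and 0.1 mM ADP over 1 h at room temperature; product ATP is quantified by luciferase luminescence relative to DMSO controls.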

Experiment [6] in a line: MultiTox-Fluor Cytotoxicity Assay - LYMP1-001 - Dead Cells (AID 946). Further: potency means the concentration at half of the fitted maximal effect. The method in brief:
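LYMP1-001 lymphoblastoid cells (2500/well) treated 16 h at 37 C. Dead-cell protease cleavage of bis-AAF-R110 read at Ex/Em 485/520. Normalized to DMSO and 15 uM tetraoctylammonium bromide; AC50 from Hill fits.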

Experiment [7] has as its target Pyruvate kinase PKM (Homo sapiens) (UniProt P14618). Briefly: qHTS Assay for Activators of Human Muscle Pyruvate Kinase (AID 954; active means well fitted curve in the direction sought with a large enough effect, not every such curve was filed as active;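 further: 0% = uninhibited enzyme and -100% = no enzyme or full thiadiazolimine inhibition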). Put shortly:
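Compound pinned into substrate mix (0.5 mM PEP, 0.1 mM ADP), then 0.1 nM PKM2 added; 1 h, RT. Stop/detection luciferase reagent added, luminescence read. Normalized to no-inhibition and no-enzyme or reference-inhibitor controls.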

The target in experiment [8] is Pyruvate kinase (Leishmania mexicana) (UniProt Q27686). As to the kind of experiment: qHTS Validation Assay for Activators of Leishmania Mexicana Pyruvate Kinase (AID 959). Put shortly:
as §1

Experiment [9] in a line: MultiTox-Fluor Cytotoxicity Assay - LYMP1-002 - Dead Cells (AID 960). Further: nearly all actives have a fitted effect of over 60% in size. Further: potency means the concentration at half of the fitted maximal effect. Put shortly: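 Dead-cell fluorescence (Ex/Em 485/520) after 16 h compound exposure at 37 C of LYMP1-002 lymphoblastoid cells in complete medium; AC50 by Hill equation, with data scaled between DMSO and 15 uM tetraoctylammonium bromide.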
Experiment [10] is described as follows: MultiTox-Fluor Cytotoxicity Assay - LYMP1-003 - Live Cells (AID 962). Further: potency means the concentration at half of the fitted maximal effect. The method in brief: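 Live-cell protease activity (GF-AFC substrate, 405/510 nm, 60 min at room temperature) after 16 h, 37 C compound exposure of human lymphoblastoid LYMP1-003 cells; concentration-response fitted to the Hill equation for AC50.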
Experiment [11] is described as follows: qHTS Assay for Identification of Small Molecule Agonists for Thrombopoietin (TPO) Signaling Pathway (AID 917). Further: potency means the concentration at half of the fitted maximal effect. The method in brief:
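Ba/F3 (mouse) + hTPO receptor + GpIIb-promoter luciferase; IL-3 withdrawn overnight; compound + 26 pM TPO (EC50), 24 hrs, 37 C, 5% CO2; Steadylite luminescence, 10 min RT.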

The nature of experiment [12]: Confirmation and Secondary Assay for Modulators of Hemoglobin Beta Chain Splicing at IVS2 705 locus (AID 930).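 Further: HeLa cells stably expressing the EGFP-705 splicing reporter; GFP fluorescence per well restored by corrected splicing of the IVS2-705 intron in EGFP; series mostly up to about 46 µM; % of control where 0% means no effect.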 The method in brief:
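Splice-correction reporter: EGFP cDNA split by beta-globin intron 2 bearing the 705 mutation, stably in HeLa. Compound incubation 2 days, 37C; fluorescent objects 5-250 µm summed per well.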

Experiment [13] can be described thus: qHTS Assay for Identification of Small Molecule Antagonists for Thrombopoietin (TPO) Signaling Pathway (AID 918). Further: potency means the concentration at half of the fitted maximal effect; nearly all actives have a fitted effect of over 60% in size. To be noted: TPO-dependent cell signaling reporter, antagonist mode. Put shortly: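 Inhibition read as reduced luciferase luminescence after 24 h at 37 C in IL-3-deprived Ba/F3 cells carrying human TPO receptor and GPIIb-promoter reporter, stimulated with 26 pM TPO (final, its EC50) alongside compound.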

A short description of experiment [14]: MultiTox-Fluor Cytotoxicity Assay - LYMP1-002 - Live Cells (AID 955). Further: potency means the concentration at half of the fitted maximal effect. Put shortly:
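After 16 h compound exposure at 37 C, live LYMP1-002 lymphoblastoid cells (2500/well) were quantified by cleavage of cell-permeant GF-AFC substrate, read at 405/510 nm after 60 min. Concentration-response fitted with Hill equation for AC50.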

The nature of experiment [15]: qHTS Assay for Identification of Small Molecule Agonists for Hypoxia Response Element Signaling Pathway (AID 914; active means well fitted activation curve with a large enough effect in the signal ratio, with a control signal flat, not every such curve was filed as active; the % refers to the signal ratio; further: % of control where 0% means no effect). The settings on record: ME-180 (cervical carcinoma) HRE-bla reporter, beta-lactamase ratio, CoCl2, 17 h; hits give high values. Put shortly:
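Cells were plated overnight, pin-dosed with compound in a titration series, co-stimulated with EC50 CoCl2 and incubated 17 hours at 37 degrees Celsius. CCF4 substrate was then loaded, and AC50 values came from the 460nm/530nm ratio.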

Experiment [16] in a line: MultiTox-Fluor Cytotoxicity Assay - LYMP1-001 - Live Cells (AID 947).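 Further: 0% = DMSO only and full inhibition = tetraoctylammonium bromide control.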
Experiment [17] can be described thus: Cell Viability - LYMP1-002 - Assay at 16 hr (AID 948). Further: potency means the concentration at half of the fitted maximal effect. Put shortly: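 LYMP1-002 human lymphoblastoid cells, 2500/well; 5 hr 37 C; cpd 16 hr 37 C; CellTiter-Glo 30 min RT; luminescence (ATP). Concentration-response, Hill-fit AC50. Pos ctrl tetraoctylammonium bromide.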
Experiment [18] is described as follows: MultiTox-Fluor Cytotoxicity Assay - LYMP1-003 - Dead Cells (AID 961).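 Further: 0% = DMSO and 100% = tetraoctylammonium bromide; nearly all actives have a fitted effect of over 70% in size.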 Put shortly:
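LYMP1-003 human lymphoblastoid cells (2500/well) exposed to compound 16 h at 37 C in complete medium; dead-cell protease read with bis-AAF-R110 fluorescence (Ex/Em 485/520) after 60 min at room temperature. Normalized to DMSO and 15 uM tetraoctylammonium bromide; AC50 from Hill fit.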

Experiment [19] deals with Pyruvate kinase PKM (Homo sapiens) (UniProt P14618). Briefly: qHTS Assay for Inhibitors of Human Muscle Pyruvate Kinase (AID 958). To be noted: purified human PKM enzyme activity. The method in brief:
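A coupled luminescent readout tracked ATP made from ADP by purified PKM2. Final conditions included 0.1 nM enzyme, PEP and ADP at 0.5 and 0.1 mM, pH 7.2 imidazole buffer with BSA, and a one-hour room-temperature reaction.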

Structures are written as SMILES. Values without a mark were called inactive. Results filed as inconclusive are left out. Activity calls are given as the source filed them. Unless noted, the call rests on the fitted dose curve; in most records, active means well fitted curve in the direction sought with a large enough effect; inconclusive means small, poorly fitted or top-dose-only effect, or another doubt; inactive means no such curve, though single readings can be large; an effect the other way counts as inactive or inconclusive.

Chain of Pyruvate kinase (Leishmania mexicana) (Q27686 2-499 E452W): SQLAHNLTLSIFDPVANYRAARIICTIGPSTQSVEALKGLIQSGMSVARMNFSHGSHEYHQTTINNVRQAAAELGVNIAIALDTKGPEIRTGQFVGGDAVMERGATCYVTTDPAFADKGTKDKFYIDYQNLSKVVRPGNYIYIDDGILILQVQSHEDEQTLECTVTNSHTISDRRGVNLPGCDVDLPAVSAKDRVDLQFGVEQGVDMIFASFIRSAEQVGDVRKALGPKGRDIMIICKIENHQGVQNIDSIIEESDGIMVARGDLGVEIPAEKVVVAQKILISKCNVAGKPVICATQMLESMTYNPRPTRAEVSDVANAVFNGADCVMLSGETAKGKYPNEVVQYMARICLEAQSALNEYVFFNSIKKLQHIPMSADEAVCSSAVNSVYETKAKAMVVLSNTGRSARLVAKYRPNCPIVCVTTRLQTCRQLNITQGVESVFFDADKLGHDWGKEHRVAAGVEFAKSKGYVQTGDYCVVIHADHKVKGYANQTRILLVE
Chain of Muscarinic acetylcholine receptor M1 (Rattus norvegicus) (P08482 whole entry, looked up): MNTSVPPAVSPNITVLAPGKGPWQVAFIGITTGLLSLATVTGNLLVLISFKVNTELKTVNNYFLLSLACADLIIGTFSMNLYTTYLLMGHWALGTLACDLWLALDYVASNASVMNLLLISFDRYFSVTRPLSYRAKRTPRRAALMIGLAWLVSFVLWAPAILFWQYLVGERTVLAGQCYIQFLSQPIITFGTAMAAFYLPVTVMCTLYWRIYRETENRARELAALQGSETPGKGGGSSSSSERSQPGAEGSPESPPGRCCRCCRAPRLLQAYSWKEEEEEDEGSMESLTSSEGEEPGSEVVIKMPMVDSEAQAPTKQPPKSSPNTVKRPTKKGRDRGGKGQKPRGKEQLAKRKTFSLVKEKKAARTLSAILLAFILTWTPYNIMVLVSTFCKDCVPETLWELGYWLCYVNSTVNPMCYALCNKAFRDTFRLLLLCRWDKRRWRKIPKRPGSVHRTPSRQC
Chain of Pyruvate kinase PKM (Homo sapiens) (P14618 whole entry, looked up): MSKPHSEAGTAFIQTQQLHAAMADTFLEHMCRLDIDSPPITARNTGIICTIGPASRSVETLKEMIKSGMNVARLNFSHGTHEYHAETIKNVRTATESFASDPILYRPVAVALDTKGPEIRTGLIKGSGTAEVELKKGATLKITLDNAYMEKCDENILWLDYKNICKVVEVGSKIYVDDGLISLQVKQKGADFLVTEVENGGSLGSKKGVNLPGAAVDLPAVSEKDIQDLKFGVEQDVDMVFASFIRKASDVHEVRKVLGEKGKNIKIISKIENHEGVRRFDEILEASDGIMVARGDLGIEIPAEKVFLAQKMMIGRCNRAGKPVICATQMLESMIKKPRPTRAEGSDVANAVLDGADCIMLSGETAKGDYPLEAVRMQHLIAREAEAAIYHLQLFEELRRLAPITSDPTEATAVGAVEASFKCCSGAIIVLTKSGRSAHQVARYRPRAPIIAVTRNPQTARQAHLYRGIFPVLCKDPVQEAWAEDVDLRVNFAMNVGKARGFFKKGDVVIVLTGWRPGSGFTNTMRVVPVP

In the case of `O=c1cc(-c2ccc(O)cc2)oc2cc(O)cc(O)c12`, the call in experiment [1], in experiment [3], in [4], in experiment [7] and in [8] was inactive. In addition, the Potency entry in experiment [2], in [9] and in experiment [10] was “inactive” each time. Moreover, the Potency is 12.6 µM (active) in experiment [5] and 79.4 µM (active) in experiment [6].

On to `CC(C)OC(=O)C(C)(C)Oc1ccc(C(=O)c2ccc(Cl)cc2)cc1`, for which the compound was classed as inactive in experiment [1], in experiment [12] and in [7]. In addition, the Potency entry in experiment [11] was “inactive”.

For the compound `CCCCCCCCCCCC1=C(O)C(=O)C=C(O)C1=O`, the result in experiment [1] and in experiment [12] was inactive.

With `CC/C(=C(\c1ccccc1)c1ccc(OCCN(C)C)cc1)c1ccccc1`, the call in [1], in [12] and in experiment [7] was inactive. The Potency is 10 µM (active) in experiment [13], 50.1 µM (active) in [6], 31.6 µM (active) in [14] and 25.1 µM (active) in [9]. For the same compound, the Potency entry in experiment [5] was “inactive”.

On to `C[N+](C)(C)CC(=O)O`, for which the Potency result in experiment [11] and in experiment [5] was “inactive” in each case. Besides, the outcome in experiment [3], in experiment [4] and in experiment [7] was inactive.

Take `c1cc(-c2sc(-c3ccncc3)c(-c3ccncc3)c2-c2ccncc2)ccn1`: the activation in [15] was -25.7%.

In the case of `CCN1CCC[C@H]1CNC(=O)c1cc(S(N)(=O)=O)ccc1OC`, the Potency result in experiment [11] and in experiment [5] was “inactive” throughout. The outcome in experiment [7] was inactive.

Take `CC(=O)N[C@@H](CS)C(=O)O`: the result in [3] and in experiment [7] was inactive. Besides, the Potency entry in experiment [5] was “inactive”.

Turning to `CC1(C)CCC2=C(O1)c1ccccc1C(=O)C2=O`, the Potency in experiment [13] was 1.58 µM (active). In addition, in experiment [5], the Potency entry is “inactive”. Further, the compound was classed as inactive in [7].

Turning to `O=c1c(O)c(-c2ccc(O)cc2)oc2cc(O)cc(O)c12`, the Potency result in [2], in experiment [6], in [17], in [14], in experiment [9] and in experiment [10] was “inactive” throughout. In addition, the compound was classed as inactive in [16] and in experiment [18].

`NC(N)=Nc1nc(CSCC/C(N)=N/S(N)(=O)=O)cs1`: the Potency result in experiment [11] and in [5] was “inactive” throughout. The result in experiment [7] was inactive.

With `CCN(CC)C(=O)c1ccc(O)c(OC)c1`, the Potency result in experiment [11] and in experiment [5] was “inactive” in each case. Moreover, the outcome in experiment [3], in [4] and in [7] was inactive.

On to `O=c1[nH]cnc2c1ncn2[C@H]1CC[C@@H](CO)O1`, for which the Potency result in experiment [2], in [6], in experiment [17], in [14], in experiment [9] and in experiment [10] was “inactive” each time. Moreover, the compound was called inactive in experiment [16] and in experiment [18].

On to `COc1cc(O)c2c(c1)C(=O)c1cc(C)cc(O)c1C2=O`, for which the compound was called inactive in [1] and in experiment [12].

Take `Clc1ccc(Cn2c(CN3CCCC3)nc3ccccc32)cc1`: the Potency entry in [11] and in experiment [5] was “inactive” each time. Besides, the compound was called inactive in experiment [4] and in experiment [7].

As to `COc1ccc(-c2coc3cc(O)ccc3c2=O)cc1`, the result in [1] and in [12] was inactive.

As for `CC(C)(C)c1ccc(C(O)CCCN2CCC(C(O)(c3ccccc3)c3ccccc3)CC2)cc1` (centres undefined), the activation in experiment [15] was 3.01%. For the same compound, the Potency in experiment [13] was 2.51 µM (active). The Potency result in experiment [5] was “inactive”. The call in experiment [7] was inactive.

Turning to `Cc1cccc(C)c1OCC(C)N` (centres undefined), the call in experiment [1] and in experiment [12] was inactive.

As for `O=C(O)c1cc(O)c2c(c1)C(=O)c1cccc(O)c1C2=O`, the Potency result in [2], in experiment [6], in experiment [17], in experiment [14], in experiment [9] and in experiment [10] was “inactive” in each case. Moreover, the compound was classed as inactive in experiment [16] and in [18].

Turning to `COc1cccc(-c2cc(=O)c3ccccc3o2)c1N`, the Potency in [11] is 0.398 µM (active); in experiment [5], 12.6 µM (active); in [19], 15.8 µM (active). The outcome in [4], in [7] and in [8] was inactive.

`COc1ccc(C2Sc3ccccc3N(CCN(C)C)C(=O)C2OC(C)=O)cc1` (centres undefined): the compound was classed as inactive in experiment [1] and in [12].

Take `O=C(O)Cc1cccc2ccccc12`: the Potency entry in experiment [2], in experiment [6], in experiment [17], in experiment [14], in experiment [9] and in experiment [10] was “inactive” in each case. The call in [16] and in experiment [18] was inactive.

For the compound `CC(=O)O[C@]1(C(C)=O)CC[C@H]2[C@@H]3C=C(Cl)C4=CC(=O)[C@@H]5C[C@@H]5[C@]4(C)[C@H]3CC[C@@]21C`, the Potency result in [2], in experiment [17], in [14], in [9] and in experiment [10] was “inactive” each time. Also, the call in experiment [16] and in [18] was inactive.

With `CC1=C(/C=C/C(C)=C/C=C/C(C)=C/C(=O)Nc2ccc(O)cc2)C(C)(C)CCC1`, the Potency in experiment [13] is 10 µM (active); in [2], 39.8 µM (active); in experiment [6], 79.4 µM (active); in experiment [17], 50.1 µM (active); in [14], 25.1 µM (active); in experiment [9], 31.6 µM (active). Besides, the Potency in experiment [10] was 50.1 µM (active). Also, the result in experiment [3], in [4] and in [7] was inactive. Also, in experiment [5], the Potency result was “inactive”.

Consider `COCCCCC(=NOCCN)c1ccc(C(F)(F)F)cc1`, for which the Potency entry in experiment [11] and in experiment [5] was “inactive” throughout. Also, the outcome in experiment [3], in experiment [4] and in [7] was inactive.

Take `CC(=O)c1ccc(S(=O)(=O)NC(=O)NC2CCCCC2)cc1`: the Potency entry in experiment [11], in experiment [2], in [5], in experiment [6], in experiment [17] and in [14] was “inactive” each time. In addition, the Potency entry in experiment [10] was “inactive”. Further, the result in experiment [3], in [16], in experiment [7] and in [18] was inactive.

On to `COc1ccc(Cc2nccc3cc(OC)c(OC)cc23)cc1OC`, for which the Potency result in experiment [5] is “inactive”. Further, the compound was classed as inactive in experiment [7].

Regarding `O=c1cc(-c2ccccc2)oc2cc(O)cc(O)c12`, the result in [1] and in [12] was inactive.
